The text below walks through data of PubChem BioAssay (NCATS).

“And” between values parts separate entries of the source, which are not always exact repeats. Equal values may be shown once. Inconclusive results are not listed. The source made the active and inactive calls. Unless noted, calls follow the shape of the full dose curve.

Assay [1] deals with Glucocorticoid receptor (Homo sapiens) (UniProt P04150). The assay is described as follows: qHTS assay for small molecule agonists of glucocorticoid receptor signaling (AID 588532; active = well fitted curve in the direction sought with a large enough effect in the signal ratio, with a control signal flat; the % refers to the signal ratio;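 also: 100% = dexamethasone at 0.1 µM and 0% = DMSO only wells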). The note with it: HeLa MMTV-bla, beta-lactamase ratio, agonist, 18 h; activation: stronger effect = higher value, percent of dexamethasone control, DMSO zero. The method, boiled down: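 MMTV-bla HeLa, beta-lactamase reporter; medium with 1% charcoal/dextran-stripped FBS; cpds up to 92 uM, 18 h, 37 C; CCF4 readout 460/530 nm; Hill fit → EC50, efficacy vs 0.1 uM dexamethasone = 100%.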

In assay [2] the target is Peroxisome proliferator-activated receptor delta (Homo sapiens) (UniProt Q03181). The assay is described as follows: qHTS assay for small molecule agonists of peroxisome proliferator-activated receptor delta signaling (AID 588534).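 Also: 0% = DMSO basal wells and 100% = positive control agonist at 10 µM.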 The method, boiled down:
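EC50 and efficacy values derive from Hill fits of a concentration series in a beta-lactamase reporter cell assay. Exposure is 18 hrs at 37 C, with CCF4 fluorescence as the readout.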

The nature of assay [3]: qHTS assay for small molecule antagonists of peroxisome proliferator-activated receptor delta signaling (AID 588535).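 Also: cells co-treated with a PPAR-delta agonist as stimulator during compound exposure.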 The note with it: HEK293T PPARd-UAS-bla, beta-lactamase FRET ratio, 18 h; 460 nm channel. In outline: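 Compounds tested in titration on PPAR-delta-UAS-bla HEK293T cells grown in charcoal/dextran-stripped serum (2%); beta-lactamase activity read via CCF4 emission at 460 and 530 nm.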

Assay [4] deals with Vitamin D3 receptor (Homo sapiens) (UniProt P11473). The experiment in a line: qHTS assay for small molecule antagonists of vitamin D receptor signaling (AID 588541).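 Also: receptor activated by calcitriol during compound treatment; series mostly up to about 77 µM; % is scaled to controls: 0 for no effect and ±100 for the full control effect.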 The method, boiled down:
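VDR-UAS-bla HEK293T cells (2000/well, 2% charcoal-stripped FBS) were treated with titrated compounds plus 1-alpha,25-dihydroxyvitamin D3 (50 nM or 3 nM final) for 16 h at 37 C. CCF4 beta-lactamase fluorescence was read; Hill fits gave IC50.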

For assay [5] the target is unchanged. The assay is described as follows: qHTS assay for small molecule agonists of vitamin D receptor signaling (AID 588543).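 Also: 0% = DMSO basal and 100% = reference agonist control.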 The method, boiled down: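 Measured: β-lactamase reporter activity (CCF4, 405 nm excitation, 460/530 nm emission) in HEK293T VDR-UAS-bla cells after 16 h compound exposure at 37 °C. Normalization against 50 nM 1α,25-dihydroxyvitamin D3 and DMSO; Hill-fit EC50.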

Assay [6] deals with Retinoic acid receptor RXR-alpha (Homo sapiens) (UniProt P19793). The assay is described as follows: qHTS assay for small molecule agonists of retinoid X receptor alpha signaling (AID 588544).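 Also: 0% = DMSO basal wells and 100% = reference agonist.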
Assay [7] is described as follows: qHTS assay for small molecule antagonists of retinoid X receptor alpha signaling (AID 588546; active = well fitted inhibition curve with a large enough effect in the signal ratio, with a control signal flat, not every such curve was filed as active; the % refers to the signal ratio;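 also: cells stimulated with 9-cis-retinoic acid as agonist; % is scaled to controls: 0 for no effect and ±100 for the full control effect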). The note with it: HEK293T RXRa-UAS-bla, beta-lactamase ratio, antagonist mode; measured here: W530 green channel, cytotoxicity proxy. In outline:
(§1)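 Beta-lactamase reporter inhibition, read as CCF4 fluorescence ratio (ex 405, em 460/530 nm) after 2 h at RT. HEK293T UAS-bla cells, 2500/well, were stimulated with 9-cis-RA at 500 or 100 nM final alongside test compound for 18 h at 37 C.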

Assay [8] addresses Thyroid hormone receptor beta (Homo sapiens) (UniProt P10828). The experiment in a line: qHTS assay for small molecule antagonists of thyroid hormone receptor beta signaling (AID 588547; active = well fitted inhibition curve with a large enough effect in the signal ratio, with a control signal flat, not every such curve was filed as active; the % refers to the signal ratio;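 also: cells stimulated with 0.4 nM T3 agonist during compound exposure; series mostly up to about 77 µM; % is scaled to controls: 0 for no effect and ±100 for the full control effect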). The note with it: TR-UAS-bla HEK293, beta-lactamase ratio, antagonist mode, 18 h. The method, boiled down: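 TR-UAS-bla GripTite HEK293 cells in 2% charcoal/dextran FBS medium were preincubated 4 h at 37 C, given compound (0.59 nM to 92 uM) plus 0.4 nM T3 (final) for 18 h, then CCF4 for 2 h at RT; Hill fit gave IC50.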

Assay [9] can be described thus: qHTS assay for environmental chemicals that activate the Aryl hydrocarbon Receptor (AhR) signaling pathway (AID 651777; active = well fitted curve in the direction sought with a large enough effect; an effect the other way counts as inactive or inconclusive; also: % of control where 0% means no effect; nearly all actives have a fitted effect of over 15% in size). The note with it: 1A2-DRE human hepatoma cells, luciferase, 24 h; activation: stronger effect = higher value. In outline:
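Concentration–response screening used 1,200 1A2-DRE cells per well, 24 hr compound exposure (37 C, 5% CO2), and One-Glo luminescence as the AhR-driven CYP1A2 reporter signal.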

The target of assay [10] is Peroxisome proliferator-activated receptor alpha (Homo sapiens) (UniProt Q07869). The assay is described as follows: qHTS assay for small molecule agonists of the peroxisome proliferator-activated receptor alpha (PPARalpha) signaling pathway (AID 651778; active = well fitted curve in the direction sought with a large enough effect; an effect the other way counts as inactive or inconclusive; also: % of control where 0% means no effect). The note with it: PathHunter PPARalpha complementation, chemiluminescence, 6 h; max response: stronger effect = higher value. In outline:
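Cells plated at 2,000/well and held overnight at 37 C, 5% CO2, then compound added by pin tool for 6 hr; after PathHunter detection reagent and 60 min at room temperature, chemiluminescence from enzyme complementation was read.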

A short description of assay [11]: qHTS assay for small molecule agonists of the antioxidant response element (ARE) signaling pathway measured by Nrf2-dependant transcriptional activity - cell viability counter screen (AID 720653; active = well fitted curve in the direction sought with a large enough effect in the repeat runs; an effect the other way counts as inactive or inconclusive; also: % is scaled to controls: 0 for no effect and ±100 for the full control effect). The note with it: ARE-bla HepG2 viability, CellTiter-Glo ATP luminescence, 16 h; max response: stronger effect = lower value. In outline:
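ARE-bla HepG2 cells (2,000/well) rested 5 hrs at 37C/5% CO2, then exposed to compounds in DMSO for 16 hrs. Viability was read in the same wells as intracellular ATP by luminescence, 30 min at room temperature after reagent addition.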

Assay [12] is described as follows: qHTS assay for cell viability of HEK293 cells (AID 743288; active = well fitted curve in the direction sought with a large enough effect; an effect the other way counts as inactive or inconclusive; also: % is scaled to controls: 0 for no effect and ±100 for the full control effect; nearly all actives have a fitted effect of over 50% in size). The note with it: ATP luminescence (CellTiter-Glo), 18 h; max response: stronger effect = lower value. In outline:
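HEK293, 18 h, 37 C, ATP luminescence. Cells at 2,000/well were allowed at least 5 h to settle before dosing; CellTiter-Glo developed 30 min at RT.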

Assay [13] is described as follows: qHTS assay for cell viability of the p53RE-bla HCT-116 cell line (AID 743292; active = well fitted curve in the direction sought with a large enough effect; an effect the other way counts as inactive or inconclusive; also: nearly all actives have a fitted effect of over 55% in size; also: potency is read from the fitted curve at half-maximal effect). The method, boiled down: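 Compound-exposed HCT-116 (p53RE-bla) cells, 4,000 per well, were kept 16 h at 37 C following a 5 h preincubation. Cell number was estimated from total ATP by CellTiter-Glo luminescence read after 30 min at room temperature.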
In assay [14] the target is Nuclear receptor subfamily 1 group I member 2 (Rattus norvegicus) (UniProt Q9R1A7). The experiment in a line: qHTS assay for small molecule activators of the rat pregnane X receptor (rPXR) signaling pathway (AID 651751; call rule not given here; also: 0% is about no effect). The note with it: rPXR reporter cells, luciferase (One-Glo), 24 h.
Assay [15] can be described thus: qHTS assay for small molecule activators of the p53 signaling pathway (AID 651743; active = well fitted activation curve with a large enough effect in the signal ratio, not every such curve was filed as active; the % refers to the signal ratio; also: series mostly up to about 92 µM; % of control where 0% means no effect). The note with it: HCT-116 p53RE-bla, beta-lactamase FRET ratio, 16 h; activation: stronger effect = higher value. In outline: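 Here HCT-116 cells with an integrated p53-responsive beta-lactamase gene were incubated with compounds (16 hours, 37 C) after a 5-hour plating period; beta-lactamase activity was detected as fluorescence intensity via B/G FRET substrate.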

Assay [16] can be described thus: qHTS assay for small molecule agonists of the antioxidant response element (ARE) signaling pathway measured by Nrf2-dependant transcriptional activity (AID 720636; active = well fitted curve in the direction sought with a large enough effect in the repeat runs; an effect the other way counts as inactive or inconclusive;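 also: HepG2 cells with an ARE-driven luciferase reporter; % of control where 0% means no effect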). The method, boiled down: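 Attachment 6 hr at 37 C, then compound versus DMSO vehicle for 16 hr in ARE-luc HepG2 cells (1% dialyzed FBS); luminescence recorded 30 min after ONE-Glo addition at room temperature.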

Assay [17] concerns the target Peroxisome proliferator-activated receptor gamma (Homo sapiens) (UniProt P37231). The assay is described as follows: qHTS assay for small molecule agonists of peroxisome proliferator-activated receptor gamma signaling (AID 588536; active = well fitted curve in the direction sought with a large enough effect in the signal ratio, with a control signal flat, not every such curve was filed as active; the % refers to the signal ratio;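 also: 0% = DMSO basal wells and 100% = rosiglitazone at 2 µM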). The method, boiled down: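 Beta-lactamase reporter read-out: CCF4 fluorescence (ex 405, em 460/530 nm) after 2 h at RT. HEK293 GeneBLAzer cells were treated for 16 h at 37 C. Hill fits gave EC50 and efficacy versus 2 uM rosiglitazone (100%) and DMSO (0%).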

Assay [18] has the same target. The assay is described as follows: qHTS assay for small molecule antagonists of peroxisome proliferator-activated receptor gamma signaling (AID 588537; active = well fitted inhibition curve with a large enough effect in the signal ratio, with a control signal flat, not every such curve was filed as active; the % refers to the signal ratio;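 also: reporter cells co-stimulated with 50 nM rosiglitazone agonist during compound treatment; % of control where 0% means no effect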). The method, boiled down: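 HEK293 cells, PPAR-gamma-UAS-bla, 3000/well. Pre-incubation 6-6.5 h, 37 C. Compound titration with rosiglitazone 50 nM final, 16 h. CCF4 dye, 2 h RT, dual-emission fluorescence.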
The target in assay [19] is Thyroid hormone receptor beta (Homo sapiens) (UniProt P10828). The experiment in a line: qHTS assay for small molecule agonists of thyroid hormone receptor beta signaling (AID 588545).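 Also: 0% = DMSO only and 100% = 10 nM T3.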 The method, boiled down: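 Beta-lactamase reporter activity under TR response element control is measured in HEK 293 cells after 18 hrs compound exposure. Signal is ratiometric CCF4 fluorescence, 460/530 nm.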

Assay [20] has as its target Retinoic acid receptor RXR-alpha (Homo sapiens) (UniProt P19793). The assay is described as follows: qHTS assay for small molecule antagonists of retinoid X receptor alpha signaling (AID 588546).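 Also: cells stimulated with 9-cis-retinoic acid as agonist; % is scaled to controls: 0 for no effect and ±100 for the full control effect.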 The note with it: HEK293T RXRa-UAS-bla, beta-lactamase ratio, antagonist mode. The method, boiled down:
as §1

Sequence of Glucocorticoid receptor (Homo sapiens) (P04150 whole entry, looked up): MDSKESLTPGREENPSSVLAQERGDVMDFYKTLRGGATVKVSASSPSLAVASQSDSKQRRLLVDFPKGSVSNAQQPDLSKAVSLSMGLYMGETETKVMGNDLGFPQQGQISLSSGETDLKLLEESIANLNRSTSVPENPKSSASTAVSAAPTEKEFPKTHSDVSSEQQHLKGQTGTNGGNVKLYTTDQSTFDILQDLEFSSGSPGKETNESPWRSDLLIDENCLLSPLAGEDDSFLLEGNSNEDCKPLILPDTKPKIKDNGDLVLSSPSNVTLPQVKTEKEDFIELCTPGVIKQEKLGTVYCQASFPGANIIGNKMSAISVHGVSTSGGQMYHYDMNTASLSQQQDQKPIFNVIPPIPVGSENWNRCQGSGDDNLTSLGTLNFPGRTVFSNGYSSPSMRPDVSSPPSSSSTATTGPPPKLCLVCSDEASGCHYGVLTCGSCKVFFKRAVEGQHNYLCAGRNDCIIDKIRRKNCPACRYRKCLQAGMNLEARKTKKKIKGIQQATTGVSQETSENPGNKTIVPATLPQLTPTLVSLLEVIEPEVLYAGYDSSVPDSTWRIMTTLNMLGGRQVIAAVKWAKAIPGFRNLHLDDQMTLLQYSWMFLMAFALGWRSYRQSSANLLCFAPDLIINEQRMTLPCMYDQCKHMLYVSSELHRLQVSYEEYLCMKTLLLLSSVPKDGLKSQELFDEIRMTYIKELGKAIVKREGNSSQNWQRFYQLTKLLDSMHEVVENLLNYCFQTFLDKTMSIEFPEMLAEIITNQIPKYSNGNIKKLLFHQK
Sequence of Peroxisome proliferator-activated receptor alpha (Homo sapiens) (Q07869 whole entry, looked up): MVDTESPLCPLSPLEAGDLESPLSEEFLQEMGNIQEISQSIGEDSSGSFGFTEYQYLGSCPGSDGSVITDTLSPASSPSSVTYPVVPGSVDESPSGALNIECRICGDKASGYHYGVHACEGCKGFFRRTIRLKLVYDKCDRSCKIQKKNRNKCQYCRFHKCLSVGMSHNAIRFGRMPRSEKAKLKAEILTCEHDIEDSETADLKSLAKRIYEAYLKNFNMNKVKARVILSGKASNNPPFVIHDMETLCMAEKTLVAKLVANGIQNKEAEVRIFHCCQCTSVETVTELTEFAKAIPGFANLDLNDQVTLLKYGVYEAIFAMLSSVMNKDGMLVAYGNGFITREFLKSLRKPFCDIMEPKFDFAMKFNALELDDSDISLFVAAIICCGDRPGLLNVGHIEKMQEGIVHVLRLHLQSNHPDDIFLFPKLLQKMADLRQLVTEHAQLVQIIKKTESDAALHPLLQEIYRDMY
Sequence of Peroxisome proliferator-activated receptor delta (Homo sapiens) (Q03181 whole entry, looked up): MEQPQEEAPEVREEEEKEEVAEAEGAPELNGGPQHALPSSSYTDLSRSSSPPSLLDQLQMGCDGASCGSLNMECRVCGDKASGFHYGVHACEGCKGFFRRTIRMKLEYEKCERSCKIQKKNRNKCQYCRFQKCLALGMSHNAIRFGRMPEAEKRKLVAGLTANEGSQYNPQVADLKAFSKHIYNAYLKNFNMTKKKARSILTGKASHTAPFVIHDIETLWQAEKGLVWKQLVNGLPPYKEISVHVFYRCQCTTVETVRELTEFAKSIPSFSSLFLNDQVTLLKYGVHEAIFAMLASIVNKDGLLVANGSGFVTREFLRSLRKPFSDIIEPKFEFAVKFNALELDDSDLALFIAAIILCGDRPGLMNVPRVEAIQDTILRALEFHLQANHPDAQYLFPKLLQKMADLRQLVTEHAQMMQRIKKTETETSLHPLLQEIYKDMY
Sequence of Peroxisome proliferator-activated receptor gamma (Homo sapiens) (P37231 whole entry, looked up): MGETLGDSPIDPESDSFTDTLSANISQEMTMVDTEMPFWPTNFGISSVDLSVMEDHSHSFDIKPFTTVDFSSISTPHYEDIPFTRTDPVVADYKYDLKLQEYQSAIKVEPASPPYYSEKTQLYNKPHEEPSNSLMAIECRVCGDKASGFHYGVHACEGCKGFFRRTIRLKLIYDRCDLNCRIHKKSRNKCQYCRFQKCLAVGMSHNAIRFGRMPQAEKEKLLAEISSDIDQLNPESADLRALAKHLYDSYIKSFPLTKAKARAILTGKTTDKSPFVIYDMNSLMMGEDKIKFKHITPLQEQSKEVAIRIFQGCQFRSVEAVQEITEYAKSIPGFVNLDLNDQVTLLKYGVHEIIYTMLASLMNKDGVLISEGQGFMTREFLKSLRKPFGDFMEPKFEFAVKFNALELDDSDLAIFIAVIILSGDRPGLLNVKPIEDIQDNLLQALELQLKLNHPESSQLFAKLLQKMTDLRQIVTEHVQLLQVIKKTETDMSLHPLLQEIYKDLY
Sequence of Vitamin D3 receptor (Homo sapiens) (P11473 whole entry, looked up): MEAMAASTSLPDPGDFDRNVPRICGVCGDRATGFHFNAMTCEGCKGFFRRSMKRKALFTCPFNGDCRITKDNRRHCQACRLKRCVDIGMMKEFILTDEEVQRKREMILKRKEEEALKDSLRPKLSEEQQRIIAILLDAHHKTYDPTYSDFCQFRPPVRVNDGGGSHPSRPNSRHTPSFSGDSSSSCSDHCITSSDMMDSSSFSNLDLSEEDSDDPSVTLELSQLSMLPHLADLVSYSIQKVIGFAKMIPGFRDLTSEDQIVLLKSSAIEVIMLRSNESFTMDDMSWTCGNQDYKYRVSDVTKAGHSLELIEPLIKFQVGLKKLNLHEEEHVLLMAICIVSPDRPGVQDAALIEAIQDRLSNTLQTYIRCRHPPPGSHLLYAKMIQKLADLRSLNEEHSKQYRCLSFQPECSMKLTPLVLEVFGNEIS
Sequence of Retinoic acid receptor RXR-alpha (Homo sapiens) (P19793 whole entry, looked up): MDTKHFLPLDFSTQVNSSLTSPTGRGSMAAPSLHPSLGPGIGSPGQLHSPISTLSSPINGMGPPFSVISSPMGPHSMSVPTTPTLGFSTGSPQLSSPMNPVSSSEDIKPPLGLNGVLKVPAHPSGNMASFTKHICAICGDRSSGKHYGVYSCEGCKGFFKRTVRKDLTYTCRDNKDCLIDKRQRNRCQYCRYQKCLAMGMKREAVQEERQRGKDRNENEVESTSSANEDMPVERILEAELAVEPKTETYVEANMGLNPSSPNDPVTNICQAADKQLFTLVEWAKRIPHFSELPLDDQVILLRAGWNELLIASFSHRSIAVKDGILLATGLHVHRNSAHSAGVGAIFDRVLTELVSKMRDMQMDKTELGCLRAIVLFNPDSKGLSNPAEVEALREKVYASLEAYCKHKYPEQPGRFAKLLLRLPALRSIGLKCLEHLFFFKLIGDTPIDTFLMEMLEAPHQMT
Sequence of Thyroid hormone receptor beta (Homo sapiens) (P10828 whole entry, looked up): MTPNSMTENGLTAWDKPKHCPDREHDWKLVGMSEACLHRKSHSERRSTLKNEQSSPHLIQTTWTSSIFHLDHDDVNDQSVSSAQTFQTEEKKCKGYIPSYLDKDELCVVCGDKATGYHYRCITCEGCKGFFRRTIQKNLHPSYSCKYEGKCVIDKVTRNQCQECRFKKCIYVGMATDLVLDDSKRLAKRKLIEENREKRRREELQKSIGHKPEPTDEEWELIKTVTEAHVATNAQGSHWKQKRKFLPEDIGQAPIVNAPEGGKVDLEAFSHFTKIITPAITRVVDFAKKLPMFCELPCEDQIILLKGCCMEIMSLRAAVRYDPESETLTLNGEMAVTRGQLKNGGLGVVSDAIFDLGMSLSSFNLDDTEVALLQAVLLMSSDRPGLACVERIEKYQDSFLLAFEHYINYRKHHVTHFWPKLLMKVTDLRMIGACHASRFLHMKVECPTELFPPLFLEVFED
Sequence of Nuclear receptor subfamily 1 group I member 2 (Rattus norvegicus) (Q9R1A7 whole entry, looked up): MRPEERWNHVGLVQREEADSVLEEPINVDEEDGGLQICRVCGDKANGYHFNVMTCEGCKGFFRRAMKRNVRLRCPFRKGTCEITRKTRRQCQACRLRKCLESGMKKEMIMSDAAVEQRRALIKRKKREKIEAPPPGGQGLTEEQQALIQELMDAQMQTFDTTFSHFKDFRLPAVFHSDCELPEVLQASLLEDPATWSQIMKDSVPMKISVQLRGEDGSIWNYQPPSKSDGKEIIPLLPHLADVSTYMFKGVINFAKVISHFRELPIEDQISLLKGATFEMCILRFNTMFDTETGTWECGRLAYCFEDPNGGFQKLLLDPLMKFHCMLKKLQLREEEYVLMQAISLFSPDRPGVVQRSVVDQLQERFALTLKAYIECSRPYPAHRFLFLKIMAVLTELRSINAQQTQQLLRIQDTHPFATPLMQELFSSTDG

Turning to `CCC(C)(C)c1cc(-n2nc3ccccc3n2)c(O)c(C(C)(C)CC)c1`, the activation in [1] is 2.15% (inactive); in assay [9], 0.0202% (inactive). For the same compound, the call in assay [2] and in assay [5] was inactive. The max response is -9.56% in assay [3]; -14% in assay [7]; 0.0334% (inactive) in assay [10]; -12.9% (inactive) in [11]; -9.99% (inactive) in assay [12]; -0.463% (inactive) in [14]. The Potency result in [4], in [6] and in assay [13] was “inactive” each time. The activity change % (negative = inhibition) in [8] is 12% (inactive).
Turning to `COC(=O)N(C(=O)N1COC2(C(=O)OC)Cc3cc(Cl)ccc3C2=N1)c1ccc(OC(F)(F)F)cc1` (centres undefined), the activation in assay [1] was 17.1% (inactive); in assay [15] it was -1.52% (inactive); in [9], 2.68% (inactive). The max response is 21% in [3], -1.75% (inactive) in [10], -4.11% (inactive) in assay [11] and -21.9% (inactive) in assay [12]. For the same compound, the Potency result in [4], in assay [16] and in assay [13] was “inactive” throughout. Also, in [5], the call was inactive.
Consider `CC1(C)[C@H](C=C(Cl)Cl)[C@H]1C(=O)O[C@H](C#N)c1ccc(F)c(Oc2ccccc2)c1`, for which the activation in [1] was -0.69% (inactive) and -0.284% (inactive); in assay [15] it was -1.98% (inactive) and 0.257% (inactive). Moreover, the outcome in [2] and in assay [5] was inactive. The max response in [3] was 27%; in assay [7], -5.65%; in assay [20], -6.52% (inactive); in assay [10], -0.256% (inactive) and -0.375% (inactive); in assay [11] it was -5.83% (inactive) and -7.88% (inactive); in assay [12], -3.74% (inactive) and -16.6% (inactive). For the same compound, the Potency result in [17], in assay [18], in assay [4], in assay [19], in assay [16] and in assay [13] was “inactive” throughout. For the same compound, the activity change % (negative = inhibition) in [8] was -23.6% (inactive).
For `O=S(=O)(c1ccc(Cl)cc1)c1cc(Cl)c(Cl)cc1Cl`, the results for the activation in assay [1], in [15] and in assay [9] were 0.889% (inactive), 8.22% (inactive) and -2.98% (inactive), respectively. In addition, the Potency entry in assay [4], in assay [19], in [16] and in assay [13] was “inactive” throughout. Besides, the compound was called inactive in assay [5]. In addition, in [8], the activity change % (negative = inhibition) was 6.33% (inactive). In addition, the results for the max response in assay [11] and in assay [12] were -29.2% (inactive) and -31.9% (inactive), respectively.
Take `ClC1=C(Cl)[C@@]2(Cl)[C@H]3C[C@@H](Cl)[C@H](Cl)[C@H]3[C@@]1(Cl)C2(Cl)Cl`: the activation in assay [1] is -9.73% (inactive). In assay [4], the Potency entry is “inactive”. In addition, in assay [5], the compound was classed as inactive. In [11], the max response was -24.7% (inactive). The Potency in assay [13] is 50.1 µM (active).
Take `N#CCNC(=O)c1cnccc1C(F)(F)F`: the activation in assay [1] was 0.151% (inactive); in assay [9], 1.26% (inactive). Moreover, in assay [2], the outcome was inactive. Further, the max response in assay [3] is -20.3%; in assay [7], -6.46%; in [11], -0.0757% (inactive); in assay [12] it was -6.61% (inactive); in assay [14], 3.48% (inactive). Further, the Potency entry in assay [17], in assay [18], in [4], in assay [6], in assay [19] and in assay [16] was “inactive” each time. Moreover, the Potency entry in assay [13] is “inactive”. Also, the activity change % (negative = inhibition) in assay [8] was 15.2% (inactive).
